Results as given in PubChem BioAssay AID540303 (National Center for Advancing Translational Sciences (NCATS), 2011).
Out of some 330,000 compounds screened, about 1,000 (0.3%) were called active. Where a call stands in place of a potency, no number is given. Not shown: some 3% with an inconclusive outcome. This is one part of a sample in which actives are shown more often than they occur. Calls come from the whole dose curve; as a rule, active = well fitted inhibition curve with a large enough effect; inconclusive = small, poorly fitted or top-dose-only effect; inactive = no such curve, though single readings can be large or run the other way; tested in mouse RAW 264.7 cells.

Assay: qHTS for Inhibitors of Cell Surface uPA Generation; note: nearly all actives have a fitted effect of over 55% in size
Conditions: cell surface uPA generation assay; series mostly up to 38.3 µM
How it was run: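 RAW 264.7 cells, 4000/well, given compound (1:5 dilutions, up to 38.3 uM final) and incubated 24 h at 37 C. Blocked uPA-dependent LF entry keeps ATP high; ATPlite luminescence read, 5 s exposure.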
Potency is the fitted concentration of half-maximal effect.

Compound	Potency
CN(O)C(=S)c1ccccc1	inactive
COC(=O)C1=CN(Cc2ccc(OC)c(OC)c2)C=C(C(=O)OC)C1c1cccs1	inactive
CN(c1ccc2nc3ccccc3c(=O)n2n1)C1CCCCC1	0.794 µM (active)
COc1cc(C(=O)CCc2ccc3c(c2)OCO3)cc(OC)c1OC	inactive
COc1ccc(S(=O)(=O)N2CCc3ccccc32)cc1C(=O)Nc1cc(S(C)(=O)=O)ccc1Cl	inactive
O=[N+]([O-])c1cc2ccccc2nc1-c1ccccc1	inactive
COc1ccc2c(C(=O)c3ccc(C)cc3)n(CCC(N)=O)[n+]([O-])c2c1	inactive
CCOC(=O)c1c(C)[nH]c2c1-c1ccccc1C(=O)C2=O	5.62 µM (active)
O=c1nc(NO)ccn1C1CCCO1 (stereo unspecified)	inactive
COC(=O)C(C)Oc1ccc2c(c1)O/C(=C\c1cccc(Br)c1)C2=O (stereo unspecified)	inactive
COc1ccc(/C=C/C(=O)OCC(=O)N2CCN(S(=O)(=O)c3ccc(C)cc3C)CC2)cc1OC	inactive
O=C1c2ccccc2C(=O)N1Cc1cc(-c2ccccc2Cl)no1	inactive
CC(NC(=O)c1ccccc1)C(=O)OCC(=O)Nc1cccc(S(=O)(=O)N2CCCC2)c1 (stereo unspecified)	inactive
COc1cc(/C=N\NC(=O)c2nonc2N)c(OC)cc1Br	7.94 µM (active)
Cc1ccc(OCC(=O)OC(C)CN(C)Cc2ccccc2)cc1 (stereo unspecified)	inactive
CCN(CC)S(=O)(=O)c1cccc(NC(=O)c2ccc(S(=O)(=O)N3CCCC3)cc2)c1	inactive
COc1ccc(CC2c3cc(OC)c(OC)cc3CC[N+]2(C)CCC(=O)OCCCCCOC(=O)CC[N+]2(C)CCc3cc(OC)c(OC)cc3C2Cc2ccc(OC)c(OC)c2)cc1OC (stereo unspecified)	10 µM (active)
CCc1ccc(OCC2c3cc(OC)c(OC)cc3CCN2C(C)=O)cc1 (stereo unspecified)	inactive
CC(=O)N1CCc2ccc(N)cc21	inactive
COc1ccc(C(=O)CC(=O)C(=O)Nc2cc([N+](=O)[O-])ccc2OC)cc1	inactive
COc1ccc(CNC(=O)C2CCCC2)cc1	inactive
CCN(CC)S(=O)(=O)c1ccc(-c2cn3ccc(C)cc3n2)cc1	inactive

Compound	Potency
CCCCN(C(=O)CSCc1ccc(C)cc1)c1c(N)n(Cc2ccccc2)c(=O)[nH]c1=O	inactive
NS(=O)(=O)c1cccnc1Nc1cccc(Cl)c1	inactive
CCC1([N+](=O)[O-])COC(c2ccc(C(C)C)cc2)OC1 (stereo unspecified)	inactive
O=c1ccn([C@@H]2O[C@H](CNS(=O)(=O)c3cc4ccccc4s3)[C@@H](O)[C@H]2O)c(=O)[nH]1	inactive
CCc1c(Nc2ccccc2C)nc(N)[nH]c1=O	inactive
COn1c(-c2ccc(Cl)cc2Cl)nc2ncccc21	inactive
C[C@@H]1ON(C)[C@H]2C[C@H]3c4cc(N5CCN(C)CC5)ccc4CCN3C(=O)[C@@H]12	inactive
CCOC(=O)c1ccccc1OC(=O)Oc1ccccc1C(=O)OCC	inactive
Cc1ccc(C(=O)O/N=C(\N)c2ccccn2)cc1Cl	8.91 µM (active)
N#CC1=C(N)Oc2cc(N)ccc2C1c1ccccc1 (stereo unspecified)	inactive
O=C1/C(=C\c2ccc([N+](=O)[O-])cc2)CS(=O)(=O)C/C1=C/c1ccc([N+](=O)[O-])cc1	inactive
CN(C)CCNC(=O)c1ccc(Cl)c2cc3ccccc3nc12	inactive
CCOC(=O)c1c(C)[nH]c(C)c1S(=O)(=O)N(C)CC(=O)Nc1ccccc1C	inactive
COc1ccc(-c2cn3cccnc3n2)cc1	inactive
O=C(NNC(=O)c1ccccc1O)c1ccccc1O	inactive
Cc1ccn2cc(C(=O)NC3CCN(Cc4ccccc4)CC3)nc2c1	inactive
Cc1ccc2c(c1)C1CN(C)CCC1N2S(=O)(=O)c1ccc(Oc2ccc([N+](=O)[O-])cc2)cc1 (stereo unspecified)	8.91 µM (active)
Cc1ccc(S(=O)(=O)n2oc(=O)c(C3CCCCC3)c2N)cc1	inactive
COc1ccc(-c2cn3ccc(C)cc3n2)cc1	1 µM (active)
Oc1ccc(/C=N/Nc2ccc(C(F)(F)F)cn2)cc1O	inactive
NC1=NOC(=O)C1C1CCCCC1 (stereo unspecified)	inactive
Nc1c(C(=O)NCc2ccccc2)nnn1Cc1cccc(Cl)c1	11.2 µM (active)

Compound	Potency
COc1ccc(C(=O)Nc2nncs2)c(OC)c1	11.2 µM (active)
COCC(=O)N(C)[C@H]1C[C@H]2c3cc(Oc4ccccc4C)ccc3CCN2C(=O)[C@H]1[C@H](C)O	inactive
Oc1ccc(Br)cc1C=Nc1ccc2[nH]ncc2c1	inactive
CC(=O)Oc1ccc(OC(C)=O)c2c1C1C=CC2CC1	inactive
COc1ccc(CNc2ncnc3ccccc23)cc1	inactive
COc1ccc(-c2nnc(-c3ccc4ccccc4c3)o2)cc1	inactive
O=C(NN=Cc1ccccc1)c1ccccc1	inactive
COc1ccc(-c2cc3ncccc3cn2)cc1	10 µM (active)
CN(Cc1ccccc1)CC(O)COc1ccc(CNCc2cc3ccccc3s2)cc1 (stereo unspecified)	10 µM (active)
CC(=O)Nc1ccc(Nc2c3ccccc3nc3ccccc23)cc1	1 µM (active)
Nc1ccc2c(c1)C(=Cc1cccnc1)c1ccccc1-2	inactive
COc1ccc2c(c1)O/C(=C\c1ccccc1O)C2=O	inactive
CC/C(=C(/c1ccccc1)c1ccc(OCC[N+](C)(C)C)cc1)c1ccccc1	inactive
COc1cccc(C=CC(=O)C=CC=Cc2ccccc2)c1	inactive
OCCN1CCN(CCO)C1=S	inactive
S=C(Nc1ccccc1)Nc1ccc2ccccc2c1	inactive
OCCCNc1nc(-c2ccccc2)c2cc(Cl)ccc2n1	inactive
Cc1c(NS(=O)(=O)c2cccc(C(=O)Nc3ccc(SC(F)F)cc3)c2)c(=O)n(-c2ccccc2)n1C	inactive
COc1ccc2c(c1)c(=Cc1ccc(N(C)C)cc1)c1cc(-c3ccccc3)[n+](C)n12	inactive
CC(=O)OC1CCC2C3CCC4=C(CC(F)C(=O)C4)C3CCC12C (stereo unspecified)	inactive
OC(CNCc1ccc2c(c1)OCO2)COc1ccccc1 (stereo unspecified)	inactive
C[C@H](O)[C@@H]1C(=O)N2CCc3ccc(N4CCOCC4)cc3[C@@H]2C[C@@H]1N(C)C(=O)C(C)(C)C	inactive
